Assay results as given in publication PMC5540273 (PLoS ONE, 2017).

Columns and labels:
Settings in all cases: concentration: 1 μM, replicates: in singlicate; n = 1
HASPIN = tested on: T1, HASPIN
T1 construct: gene GSG2

HCK = tested on: HCK
HIPK1 = tested on: HIPK1
HIPK2 = tested on: HIPK2
HIPK3 = tested on: HIPK3
HIPK4 = tested on: HIPK4
HPK1 = tested on: HPK1
HUNK = tested on: HUNK
ICK = tested on: ICK
IGF1R = tested on: IGF1R
IKK-alpha = tested on: T2, IKK-alpha
T2 construct: gene CHUK

IKK-beta = tested on: T3, IKK-beta
T3 construct: gene IKBKB

IKK-epsilon = tested on: T4, IKK-epsilon
T4 construct: gene IKBKE

INSRR = tested on: INSRR
INSR = tested on: INSR
IRAK1 = tested on: IRAK1
IRAK3 = tested on: IRAK3
IRAK4 = tested on: IRAK4
ITK = tested on: ITK
[1] = tested on: JAK1(JH1domain-catalytic)
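Note: KINOMEscan kinase panel screen.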

Row | SMILES | %Inh (HASPIN) [%] | %Inh (HCK) [%] | %Inh (HIPK1) [%] | %Inh (HIPK2) [%] | %Inh (HIPK3) [%] | %Inh (HIPK4) [%] | %Inh (HPK1) [%] | %Inh (HUNK) [%] | %Inh (ICK) [%] | %Inh (IGF1R) [%] | %Inh (IKK-alpha) [%] | %Inh (IKK-beta) [%] | %Inh (IKK-epsilon) [%] | %Inh (INSRR) [%] | %Inh (INSR) [%] | %Inh (IRAK1) [%] | %Inh (IRAK3) [%] | %Inh (IRAK4) [%] | %Inh (ITK) [%] | %Inh [1] [%]
1 | CC(C)(C)c1ccc2nccc(Nc3cccc(O)c3)c2c1 [GW856795] | 27 | 60 | 18 | 50 | 0 | 0 | 37 | 0 | 24 | 0 | 31 | 0 | 0 | 0 | 0 | 0 | 0 | 0 | 19 | 0
2 | C[C@@H]1CC[C@@H](C(=O)Nc2ccccc2)CN1c1cc(-c2ccc3c(N)n[nH]c3c2)nc(N)n1 [GSK2286062] | 5 | 0 | 0 | 0 | 0 | 25 | 36 | 11 | 0 | 23 | 0 | 0 | 25 | 0 | 25 | 0 | 0 | 0 | 1 | 2
3 | COc1ccc(-c2coc3ccc(-c4nnc(SCc5ccc(OC)c(C(F)(F)F)c5)o4)cc23)cc1 | 0 | 38 | 12 | 17 | 14 | 0 | 4 | 0 | 7 | 12 | 25 | 6 | 22 | 0 | 25 | 10 | 4 | 14 | 25 | 0
4 | COc1cc(Nc2nccc(N3CCC(NC(=O)c4cc5ccccc5s4)C3)n2)cc(OC)c1OC (centres unmarked) [GSK1379760] | 19 | 0 | 9 | 0 | 0 | 9 | 90 | 0 | 0 | 13 | 0 | 0 | 6 | 4 | 5 | 18 | 85 | 4 | 5 | 8
5 | Cl.Cl.NCC(NCc1ccc(-c2ccnc3[nH]ccc23)s1)c1ccccc1 (centres unmarked) [GSK1321565] | 99.8 | 0 | 53 | 55 | 71 | 49 | 66 | 0 | 0 | 0 | 68 | 74 | 39 | 0 | 0 | 71 | 20 | 7 | 13 | 29
6 | CCc1ccc(-c2ccc3c(c2)-c2c(cnn2C)S(=O)(=O)N3C)cc1 | 0 | 0 | 0 | 0 | 11 | 8 | 17 | 0 | 4 | 4 | 0 | 7 | 0 | 7 | 0 | 0 | 11 | 0 | 2 | 0
7 | CCn1c(-c2nonc2N)nc2c(C#CC(C)(C)O)ncc(OCCCCN)c21.O=C(O)C(F)(F)F.O=C(O)C(F)(F)F [GSK507274] | 0 | 0 | 47 | 57 | 100 | 0 | 49 | 0 | 11 | 12 | 24 | 43 | 33 | 0 | 0 | 26 | 0 | 20 | 15 | 21
8 | Cc1ccc(F)c(C(=O)Nc2cccc(-c3nn4ccccc4c3-c3ccnc(Nc4cccc(F)c4)n3)c2)c1F [GSK361061] | 1 | 94.4 | 0 | 0 | 14 | 57 | 21 | 11 | 0 | 41 | 0 | 0 | 22 | 26 | 25 | 0 | 17 | 3 | 43 | 9
9 | COc1ccc(Nc2nccc(N3CCC(NC(=O)Nc4cccc(OC)c4)C3)n2)cc1 (centres unmarked) [GSK1379742] | 10 | 0 | 0 | 28 | 19 | 0 | 56 | 24 | 0 | 0 | 24 | 19 | 0 | 0 | 0 | 0 | 15 | 6 | 11 | 12
10 | COc1cccc(-c2ccc3c(NC(=O)C4CC4)n[nH]c3n2)c1 [SB-710903] | 32 | 0 | 0 | 0 | 41 | 10 | 41 | 1 | 23 | 17 | 50 | 26 | 52 | 0 | 0 | 57 | 0 | 27 | 6 | 9
11 | Cc1cccc(Nc2nc(N[C@H]3CCNC3)ncc2C(N)=O)c1.Cl [GSK2197149] | 54 | 82 | 21 | 8 | 30 | 0 | 88 | 0 | 0 | 2 | 35 | 12 | 13 | 0 | 16 | 21 | 1 | 76 | 21 | 0
12 | NCCCC(NC(=O)c1cc(Br)c(-c2ccnc3[nH]ccc23)s1)c1ccccc1.O=C(O)C(F)(F)F.O=C(O)C(F)(F)F (centres unmarked) [GSK1287544] | 95.7 | 0 | 39 | 14 | 62 | 82 | 62 | 0 | 23 | 2 | 48 | 58 | 0 | 1 | 0 | 94.8 | 0 | 7 | 12 | 72
13 | O=C(Nc1cccc(Oc2ccc3nc(NC(=O)C4CC4)cn3n2)c1)c1ccccc1C(F)(F)F | 0 | 69 | 28 | 0 | 0 | 1 | 10 | 0 | 0 | 0 | 0 | 0 | 0 | 0 | 0 | 0 | 5 | 0 | 0 | 8
14 | Cc1cccc(NC(=O)Nc2ccc(Oc3ncnc4ccn(C)c34)cc2)c1 | 0 | 25 | 24 | 0 | 0 | 52 | 31 | 4 | 0 | 0 | 27 | 8 | 0 | 0 | 0 | 0 | 0 | 0 | 0 | 0
15 | Cn1cc(-c2ccc3c(c2)CCN3C(=O)Cc2cccc(Cl)c2)c2c(N)ncnc21 [GSK2606590] | 2 | 0 | 13 | 0 | 13 | 0 | 47 | 4 | 0 | 0 | 22 | 57 | 78 | 16 | 9 | 0 | 22 | 0 | 19 | 18
16 | O=C(Nc1cccc(-c2nn3ncccc3c2-c2ccnc(Nc3ccccc3)n2)c1)c1c(F)cccc1F [GSK198271] | 0 | 99.3 | 0 | 0 | 9 | 28 | 43 | 3 | 0 | 24 | 0 | 0 | 0 | 0 | 28 | 0 | 0 | 11 | 12 | 5
17 | Cc1ccc(C(=O)N2CC[C@@H](O)C2)cc1-n1c(C)cc(OCc2ccc(F)cc2F)c(Br)c1=O | 0 | 66 | 11 | 0 | 0 | 0 | 0 | 0 | 0 | 0 | 0 | 0 | 0 | 0 | 0 | 0 | 0 | 0 | 0 | 0
18 | COc1cc(Nc2ncc3c(C)nc(-c4cc5ccccc5[nH]4)n3n2)cc(OC)c1OC [GW869516] | 0 | 16 | 79 | 0 | 0 | 17 | 2 | 0 | 0 | 0 | 0 | 0 | 0 | 53 | 4 | 2 | 20 | 0 | 43 | 0
19 | COCCOCCOc1cc2ncc3c4ccc(C#N)cc4[nH]c3c2cc1OC | 18 | 4 | 90.3 | 87 | 87 | 32 | 7 | 0 | 41 | 2 | 30 | 30 | 60 | 0 | 0 | 96 | 75 | 99.9 | 39 | 0
